# Records with an inconclusive call do not appear. Entries that show only a call come without a potency. Calls of active or inactive are those of the source. The call rests on the fitted dose curve; in most records, active means well fitted curve in the direction sought with a large enough effect; inconclusive means small, poorly fitted or top-dose-only effect, or another doubt; inactive means no such curve, though single readings can be large; an effect the other way counts as inactive or inconclusive.
# Biological target: Calcium and integrin-binding protein 1 (Homo sapiens) (UniProt Q99828)
# Sequence (Q99828 whole entry, looked up): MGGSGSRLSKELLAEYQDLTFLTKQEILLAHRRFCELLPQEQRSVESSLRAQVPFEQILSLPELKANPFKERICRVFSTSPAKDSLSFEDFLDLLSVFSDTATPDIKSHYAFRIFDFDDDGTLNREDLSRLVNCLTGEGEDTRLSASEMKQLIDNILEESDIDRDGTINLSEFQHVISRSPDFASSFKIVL
# Experiment: Primary qHTS for Identification of Calcium Integrin Binding Protein 1 (CIB1) Competitor (AID 1508620);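 further: GST tagged CIB1 binding a fluorescein labelled alphaIIb integrin peptide tracer; top concentration of the series differs between compounds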
# Conditions: CIB1-GST / FITC-alphaIIb peptide fluorescence polarization; series mostly up to 57.7 µM
# In short: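 Fluorescence polarization competition: GST-tagged CIB1 (1 uM final) preincubated with compound 15 min at room temperature, then FITC-labelled alphaIIb peptide (100 nM final) added. After 15 min at room temperature, polarization read at Ex 480/Em 540.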
row,SMILES,outcome
1,CC1(C)SCCN(S(=O)(=O)c2ccc(OCC#CCO)cc2)[C@@H]1C(=O)NO,inactive
2,CO[C@@H]1[C@H](N(C)C(=O)c2ccccc2)C[C@H]2O[C@]1(C)n1c3ccccc3c3c4c(c5c6ccccc6n2c5c31)C(=O)NC4,inactive
3,CCOc1cc(C(=O)Nc2ccc(Cl)c(-c3nc4ccccc4[nH]3)c2)cc(OCC)c1OCC,inactive
4,CNC(=O)c1ccc(N2C(=S)N(c3ccc(C#N)c(C(F)(F)F)c3)C(=O)C2(C)C)cc1F,inactive
5,Cc1ccnc(NS(=O)(=O)c2ccc(NC(=O)Nc3ccc(S(=O)(=O)Nc4nccc(C)n4)cc3)cc2)n1,inactive
6,COCC(=O)NCC=Cc1ccc2ncnc(Nc3ccc(Oc4ccc(C)nc4)c(C)c3)c2c1,inactive
7,COc1cc(F)c(F)c(Nc2ccc(I)cc2F)c1NS(=O)(=O)C1(C[C@H](O)CO)CC1,inactive
8,Cc1cc2c(F)c(Oc3ncnn4cc(OC[C@@H](C)O)c(C)c34)ccc2[nH]1,inactive
9,COc1cc2c(cc1OC)CN(CCc1ccc(NC(=O)c3cccc4c(=O)c5cccc(OC)c5[nH]c34)cc1)CC2,inactive
10,Cc1csc(NC(=O)c2sc3nc4c(c(C(F)(F)F)c3c2N)CCC4)n1,inactive
11,O=C(NOC[C@H](O)CO)c1ccc(F)c(F)c1Nc1ccc(I)cc1F,inactive

# System: not listed separately
# Experiment: Primary qHTS for small molecule stabilizers of the endoplasmic reticulum resident proteome: Secreted ER Calcium Modulated Protein (SERCaMP) assay (AID 1508630)
# Conditions: SH-SY5Y GLuc-SERCaMP (Gaussia luciferase released on ER calcium loss) secretion, thapsigargin, luminescence; series mostly up to 38.4 µM
# In short: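 GLuc-SERCaMP-expressing SH-SY5Y cells, pretreated 16 h with compound, are challenged with thapsigargin to empty ER calcium stores; after 4 h, coelenterazine is added directly to the medium and luminescence is imaged.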
row,SMILES,Potency
1,Cc1cnc(Nc2ccc(OCCN3CCCC3)cc2)nc1Nc1cccc(S(=O)(=O)NC(C)(C)C)c1,inactive
2,CC(C)c1onc(-c2c(Cl)cccc2Cl)c1COc1ccc(/C=C/c2cccc(C(=O)O)c2)c(Cl)c1,inactive
3,CN(C)c1ccc(C2Nc3ccc4ccccc4c3C3=C2C(=O)CC(C)(C)C3)cc1Br (stereo not given),inactive
4,Cc1cc(C=c2sc3nc4ccccc4n3c2=O)c(C)n1-c1ccccc1,inactive
5,CCOC(=O)C1=C[C@@]2(CC)CCCN3CCc4c(n1c1ccccc41)[C@H]32,inactive
6,COc1ccc(CCN2CCN(CCCc3ccccc3)CC2)cc1OC,inactive
7,CCN(CC)CCCC(C)Nc1nc(C)cc(Nc2ccc3nc(C)cc(N)c3c2)n1 (stereo not given),inactive
8,CCOc1ccn(-c2ccc(F)cc2)c(=O)c1C(=O)Nc1ccc(Oc2ccnc(N)c2Cl)c(F)c1,inactive
9,O=C(c1cc(Cc2n[nH]c(=O)c3ccccc23)ccc1F)N1CCN(C(=O)C2CC2)CC1,inactive
10,CC1(C)SCCN(S(=O)(=O)c2ccc(OCC#CCO)cc2)[C@@H]1C(=O)NO,inactive
11,CO[C@@H]1[C@H](N(C)C(=O)c2ccccc2)C[C@H]2O[C@]1(C)n1c3ccccc3c3c4c(c5c6ccccc6n2c5c31)C(=O)NC4,inactive
12,CCOc1cc(C(=O)Nc2ccc(Cl)c(-c3nc4ccccc4[nH]3)c2)cc(OCC)c1OCC,inactive
13,Cc1cccc(-c2nn(C(=S)Nc3ccccc3)cc2-c2ccnc3ccccc23)n1,inactive
14,CCC(C)(C)C(=O)O[C@H]1C[C@@H](C)C=C2C=C[C@H](C)[C@H](CC[C@@H]3C[C@@H](O)CC(=O)O3)[C@H]21,inactive
15,COc1cc2nccc(Oc3ccc(NC(=O)NC4CC4)c(Cl)c3)c2cc1C(N)=O,inactive
16,OCCn1cc(-c2cnc3nnn(Cc4ccc5ncccc5c4)c3n2)cn1,inactive
17,CNC(=O)c1ccc(N2C(=S)N(c3ccc(C#N)c(C(F)(F)F)c3)C(=O)C2(C)C)cc1F,inactive

row,SMILES,Potency
1,Cc1ccnc(NS(=O)(=O)c2ccc(NC(=O)Nc3ccc(S(=O)(=O)Nc4nccc(C)n4)cc3)cc2)n1,inactive
2,O=C(Nc1ccc(F)c(C(F)(F)F)c1)Nc1nnc(-c2ccncc2)s1,inactive
3,COCC(=O)NCC=Cc1ccc2ncnc(Nc3ccc(Oc4ccc(C)nc4)c(C)c3)c2c1,inactive
4,O=S(=O)(N=Cc1c(O)ccc2ccccc12)c1cccs1,inactive
5,O=c1[nH]c(-c2ccc(C(F)(F)F)cc2)nc2c1CSCC2,inactive
6,Cc1ccc2c(c1)C(=O)[C@@]1(O)CCN(c3ccccc3)C1=N2,inactive
7,COc1cc(F)c(F)c(Nc2ccc(I)cc2F)c1NS(=O)(=O)C1(C[C@H](O)CO)CC1,inactive
8,Cc1cc2c(F)c(Oc3ncnn4cc(OC[C@@H](C)O)c(C)c34)ccc2[nH]1,inactive
9,COc1cc2c(cc1OC)CN(CCc1ccc(NC(=O)c3cccc4c(=O)c5cccc(OC)c5[nH]c34)cc1)CC2,inactive
10,Cc1c(CN2CCN(C(=O)C(C)C)CC2)sc2c(N3CCOCC3)nc(-c3cnc(N)nc3)nc12,inactive
11,NC(=O)c1ccc(-c2nc(-c3ccc4c(c3)OCCO4)c(-c3ccccn3)[nH]2)cc1,inactive
12,N#Cc1ccc(C(c2ccc(C#N)cc2)n2cncn2)cc1,inactive
13,Cc1csc(NC(=O)c2sc3nc4c(c(C(F)(F)F)c3c2N)CCC4)n1,inactive
14,COc1ccc(-c2oc3cc(OC)ccc3c2C(=O)c2ccc(C#N)cc2)cc1,inactive
15,CC1(C)Cc2c(-c3ccccc3)c(-c3ccc(Cl)cc3)c(CC(=O)O)n2C1,inactive
16,COc1ccc(CC2=NN3C([C@@H](CCc4ccccc4)[C@@H](C)O)=NC(C)C3C(=O)N2)cc1OC (stereo not given in full),inactive
17,O=C(NOC[C@H](O)CO)c1ccc(F)c(F)c1Nc1ccc(I)cc1F,inactive

# Source: PubChem BioAssay (NCATS)
